# Out of some 350,000 compounds screened, about 700 (0.2%) were called active. Where a call stands in place of a potency, no number is given. The call rests on the fitted dose curve; in most records, active means well fitted inhibition curve with a large enough effect; inconclusive means small, poorly fitted or top-dose-only effect; inactive means flat fitted curve, though single readings scatter. Only a selection was taken, and actives are over-represented in it overall.
# Target: RecQ-like DNA helicase BLM (Homo sapiens) (UniProt P54132)
# Sequence (P54132 whole entry, looked up): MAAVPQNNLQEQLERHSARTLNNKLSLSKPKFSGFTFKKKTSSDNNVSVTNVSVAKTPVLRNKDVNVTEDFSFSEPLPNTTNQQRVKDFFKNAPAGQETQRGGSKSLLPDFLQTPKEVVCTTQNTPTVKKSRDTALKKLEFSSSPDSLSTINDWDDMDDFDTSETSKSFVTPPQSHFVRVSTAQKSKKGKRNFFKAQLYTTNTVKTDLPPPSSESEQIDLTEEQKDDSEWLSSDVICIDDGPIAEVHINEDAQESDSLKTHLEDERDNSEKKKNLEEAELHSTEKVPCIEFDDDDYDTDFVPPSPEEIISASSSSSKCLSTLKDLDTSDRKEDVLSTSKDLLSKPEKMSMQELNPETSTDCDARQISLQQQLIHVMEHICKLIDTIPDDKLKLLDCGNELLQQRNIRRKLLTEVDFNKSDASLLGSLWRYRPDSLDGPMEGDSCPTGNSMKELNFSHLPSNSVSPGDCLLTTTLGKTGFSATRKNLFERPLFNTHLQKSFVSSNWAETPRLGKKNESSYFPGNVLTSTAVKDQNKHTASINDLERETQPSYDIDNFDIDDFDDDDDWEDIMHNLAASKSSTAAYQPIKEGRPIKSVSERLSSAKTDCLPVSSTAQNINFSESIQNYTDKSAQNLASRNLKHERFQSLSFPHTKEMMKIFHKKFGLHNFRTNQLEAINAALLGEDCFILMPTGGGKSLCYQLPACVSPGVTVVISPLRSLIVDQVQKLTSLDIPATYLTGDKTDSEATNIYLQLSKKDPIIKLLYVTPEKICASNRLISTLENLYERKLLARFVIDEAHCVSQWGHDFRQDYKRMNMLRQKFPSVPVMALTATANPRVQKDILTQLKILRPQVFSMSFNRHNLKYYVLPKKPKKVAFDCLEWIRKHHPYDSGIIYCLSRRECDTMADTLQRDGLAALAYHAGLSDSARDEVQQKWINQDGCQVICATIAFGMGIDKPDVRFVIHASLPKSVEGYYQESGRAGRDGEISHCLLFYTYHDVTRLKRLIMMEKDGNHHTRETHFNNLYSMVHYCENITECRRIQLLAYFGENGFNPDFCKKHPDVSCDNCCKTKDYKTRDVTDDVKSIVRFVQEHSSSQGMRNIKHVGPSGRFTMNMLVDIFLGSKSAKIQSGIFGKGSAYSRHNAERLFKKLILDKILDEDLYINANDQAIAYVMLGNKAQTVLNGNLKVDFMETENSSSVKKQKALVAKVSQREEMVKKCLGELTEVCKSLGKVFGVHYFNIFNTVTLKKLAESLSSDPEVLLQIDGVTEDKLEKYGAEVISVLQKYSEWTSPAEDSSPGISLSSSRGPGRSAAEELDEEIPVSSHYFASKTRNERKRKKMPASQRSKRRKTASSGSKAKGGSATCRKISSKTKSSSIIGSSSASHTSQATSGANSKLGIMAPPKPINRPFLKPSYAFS
# Test: qHTS Assay for Inhibitors of Bloom's syndrome helicase (BLM); further: nearly all actives have a fitted effect of over 35% in size
# Conditions: recombinant BLM DNA unwinding, fluorescence dequenching; series mostly up to 56.1 µM
# Text: Survival of cells and the faithful propagation of the genome depend on elaborate mechanisms of detecting and repairing DNA damage. Treatment of advanced cancer relies on radiation therapy or chemotherapy, which kill cancer cells by causing extensive DNA damage. It is often found, that cancer cells develop resistance to therapy through enhanced activity of DNA repair functions; this has led to an increased interest in developing drugs that interfere with DNA repair, which could sensitize cancer cells to conventional therapy.
# This validation qHTS assay pertains to human BLM, which is important in resolving abnormal DNA structures formed during replication or homologous recombination. Shutting down the expression of BLM leads to chromosomal instability and higher radiation sensitivity in cultured cells.
# The validation assay was a fluorescence quenching based kinetic qHTS for BLM Helicase DNA unwinding. The activity was measured as ATP-dependent separation of a 20-bp DNA duplex extended by 30-nt single-stranded tails (forked duplex). The forked DNA substrate was tagged with rhodamine fluorophore (carboxytetramethyl rhodamine, TAMRA) and BHQ-2 (Black Hole Quencher 2) dark quencher. Strand separation results in an increase in the fluorescence of TAMRA (excitation 525 nm, emission 598 nm). This substrate construct operates in a red-shifted region where very few compound library members have been noted to fluoresce (PubChem AIDs 593 and 594). An additional feature of the assay is the inclusion of 2.5 ug/ml poly (dIdC), to reduce interference by compounds such as DNA intercalators, a major source of false inhibitors.
# Ian Hickson, University of Oxford
# Opher Gileadi, Structural Genomics Consortium, University of Oxford
# Screening Center PI: Austin, C.P.
# Screening Center: NIH Chemical Genomics Center [NCGC]
# Three uL of reaction buffer (25 mM Tris-HCl (pH 8.0), 5 mM NaCl, 2 mM MgCl2, 1mM DTT, 0.01% Tween- 20, and 2.5 ug/ml poly(dI-dC), including enzyme (50 nM BLM), were dispensed into a 1536-well Greiner black assay plate via solenoid-valve based nanoliter dispensers. Compounds (23 nl each in columns 5-48) and control (23 nl each in column 2 as dose-response) were transferred via a Kalypsys pintool equipped with a 1536-pin array. The plates were incubated for 15 min at room temperature, and then 1 ul of substrates (200 nM DNA and 2 mM ATP, final concentrations) was added to start the reaction. The plate was transferred into a ViewLux high-throughput CCD imager where the reaction progress was measured in a discontinuous kinetic mode (two reads spaced 2 hours apart, with intermediate room temperature incubation of the covered assay plate) by using standard red-fluorescence optics (excitation filter 525 nm, emission filter 598 nm). Enzyme-free and vehicle (DMSO) controls were included for signal normalization.
# Potency means the concentration at half of the fitted maximal effect.
row,SMILES,Potency
1,CN(C)C[C@H]1CCCC[C@]1(O)c1cccc(O)c1,inactive
2,CC(C)(Cc1c[nH]c2ccc(Cl)cc12)NCCOc1ccccc1OCC1CC1,inactive
3,C[C@H]1C/C=C/[C@@H]2[C@@H]3O[C@]3(C)[C@@H](C)[C@H]3[C@H](Cc4ccccc4)NC(=O)[C@]32OC(=O)O/C=C/[C@](C)(O)C1=O,inactive
4,C[C@]12O[C@H](C[C@@]1(O)C(=O)O)n1c3ccccc3c3c4c(c5c6ccccc6n2c5c31)CNC4=O,inactive
5,COc1cccc(N2C(=O)NC(=O)/C(=C\c3ccc([N+](=O)[O-])s3)C2=O)c1,inactive
6,COC([CH2][Hg])CNC(=O)c1ccccc1OCC(=O)O (stereo not given),inactive
7,CCN(CC)c1nc(C)cc(OP(=S)(OC)OC)n1,inactive
8,COc1ccc(N2C(=O)/C(=C/c3ccco3)C(=O)NC2=S)cc1,12.6 µM (active)
9,CCCCCCCCCCCCN=C(N)N,inactive
10,O=C(OCC1O[C@@H](OC(=O)c2cc(O)c(O)c(O)c2)[C@@H](OC(=O)c2cc(O)c(O)c(O)c2)[C@@H](OC(=O)c2cc(O)c(O)c(O)c2)[C@@H]1OC(=O)c1cc(O)c(O)c(O)c1)c1cc(O)c(O)c(O)c1 (stereo not given in full),0.501 µM (active)
11,C[C@@H]1C[C@H]2CC[C@H](O2)[C@H](C)C(=O)O[C@@H](C)C[C@@H]2CC[C@@H](O2)[C@@H](C)C(=O)O[C@H](C)C[C@H]2CC[C@H](O2)[C@H](C)C(=O)O[C@@H](C)C[C@@H]2CC[C@@H](O2)[C@@H](C)C(=O)O1,inactive
12,O=C1CCc2cccc3c2N1CC3,inactive
13,CC(=O)[O][Sn]([c]1ccccc1)([c]1ccccc1)[c]1ccccc1,inactive
14,N#Cc1cc(Br)c(O)c(Br)c1,inactive
15,CC[N+](C)(CC)CCC[n+]1c(-c2ccccc2)c2cc(N)ccc2c2ccc(N)cc21,5.01 µM (active)

# Reference: PubChem BioAssay AID2528 (National Center for Advancing Translational Sciences (NCATS), 2010)
